# Assay outcomes as filed in PubChem BioAssay.
# ELG1 genotoxic: induces genotoxicity in HEK293T cells with luciferase-tagged ELG1 | Potency, µM (highest dose often 46 µM), hits mostly activators | HEK293T ELG1-luciferase reporter, luminescence, 16 h | 1.3% of 330,000 active; further: nearly all actives have a fitted effect of over 60% in size
#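 Cells (2,000/well) expressing the ELG1-luciferase fusion are dosed by pin tool and kept 16 hr at 37 °C, 5% CO2. Signal comes from ONE-Glo luciferase reagent after 30 min at room temperature.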
# p53 reactivation: mutant p53 re-activation in reporter cells. H1299 p53-A138V BP100-luciferase reporter, luminescence, 24 h. Potency, µM (highest dose often 92.2 µM), actives largely listed as activators. 0.063% of 320,000 active; further: nearly all actives have a fitted effect of over 45% in size
#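 p53-null H1299 cells stably carrying temperature-sensitive p53-A138V and a BP100-luciferase reporter were pinned with compounds (4-point, 1:5 series) and held 24 hrs at 37 deg C. Luminescence was read 10 min after detection reagent.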
# NPC1 promoter act: activators of NPC1 promoter; Huh7 NPC1 promoter luciferase reporter, 24 h; Potency, µM (top dose mostly 9.22 µM), hits mostly activators; 2.4% of 320,000 active; further: nearly all actives have a fitted effect of over 60% in size
#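 In 1536-well qHTS, Huh7 cells harboring an NPC1 promoter–luciferase construct received compound for 24 h; activation was quantified by luminescence following luciferase reagent addition.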
# Rab9 promoter act: activators of Rab9 promoter | Huh7 Rab9 promoter-luciferase reporter, luminescence, 24 h | Potency, µM (series often up to 9.22 µM), usual class: activators | 2.8% of 320,000 active | AID 485297; further: nearly all actives have a fitted effect of over 60% in size
#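 Rab9 promoter-driven luciferase in stably transfected Huh7 cells; 1500 cells/well rested 2 h, exposed to compound in DMSO for 24 h at 37 °C, 5% CO2. Luminescence read 10 min after adding luciferase reagent at ambient temperature.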
# FLuc modulator: firefly luciferase modulation, counter-screen for miR-21 project. AID 588342. 6.9% of 360,000 active. purified FLuc, Km substrates, luminescence inhibition. Potency, µM (series often up to 57.5 µM), hits mostly inhibitors; further: nearly all actives have a fitted effect of over 55% in size
# Target sequence (P08659 whole entry, looked up): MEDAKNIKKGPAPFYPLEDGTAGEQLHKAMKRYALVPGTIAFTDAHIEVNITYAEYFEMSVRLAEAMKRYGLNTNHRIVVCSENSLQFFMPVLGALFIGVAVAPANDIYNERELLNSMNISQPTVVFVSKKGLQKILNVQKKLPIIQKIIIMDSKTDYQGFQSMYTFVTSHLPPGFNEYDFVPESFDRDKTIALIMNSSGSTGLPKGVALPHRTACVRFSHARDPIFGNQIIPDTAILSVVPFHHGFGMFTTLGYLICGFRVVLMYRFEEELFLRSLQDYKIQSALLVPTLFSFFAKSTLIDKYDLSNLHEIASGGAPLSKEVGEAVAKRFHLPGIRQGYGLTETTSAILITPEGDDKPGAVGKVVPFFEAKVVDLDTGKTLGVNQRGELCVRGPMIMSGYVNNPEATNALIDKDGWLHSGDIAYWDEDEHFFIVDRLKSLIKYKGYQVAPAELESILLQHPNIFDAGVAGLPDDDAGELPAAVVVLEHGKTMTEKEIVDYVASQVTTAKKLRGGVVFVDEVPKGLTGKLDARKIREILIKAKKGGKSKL
#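 Purified P. pyralis luciferase, 10 nM final, with Km-level 10 uM D-luciferin and 10 uM ATP in 50 mM Tris acetate pH 7.5, 10 mM Mg acetate, 0.01% Tween-20, 0.05% BSA; 6-point qHTS titration about 60 µM downward; luminescence read.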
# SMN2 splice enh: SMN2 splice variant enhancement. Potency, µM (doses to about 46.1 µM), hits mostly activators. 2.8% of 210,000 active. HEK293 SMN2-luciferase splicing reporter, luminescence, 30-36 h; further: nearly all actives have a fitted effect of over 55% in size
#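 HEK293 cells carry an SMN2 […]–luciferase reporter in which exon 7 inclusion puts luciferase in frame. Cells were plated 10-12 h before compound addition, then incubated 30-36 h at 37C. ONE-Glo luminescence was read; sodium butyrate at 4.5 mM final served as control.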
# A number is an active result; . = inactive; ? = inconclusive; / = not tested or not shown; [ ] = remark or other dose. Sampled rows, rich in hits. Any-hit rate of the full collection: about 7.3%. The call rests on the fitted dose curve; in most records, active means well fitted curve in the direction sought with a large enough effect; inconclusive means small, poorly fitted or top-dose-only effect, or another doubt; inactive means no such curve, though single readings can be large; an effect the other way counts as inactive or inconclusive.
SMILES,ELG1 genotoxic,p53 reactivation,NPC1 promoter act,Rab9 promoter act,FLuc modulator,SMN2 splice enh
Cc1ccc(S(=O)(=O)N2CCCCC2)cc1NC(=O)COC(=O)c1cccn1C,.,.,/,/,/,/
COc1ccccc1OCCNC(=O)c1cccc(S(=O)(=O)N2CCN(C)CC2)c1,.,.,.,.,13µM,/
CCc1nc2ccccc2c(C(=O)Oc2cccc3cccnc23)c1C,.,.,.,.,15.1µM,.
Clc1ccc(-c2nnc(-c3ccccc3Cl)o2)cc1,?,?,0.63µM,0.45µM,1.2µM,/
O=C(N/N=C/c1cccc(F)c1)c1c(O)c2c([nH]c1=O)CCCC2,?,?,1.58µM,2µM,?,12.6µM
CNC(=O)n1cc(C)c(-c2cccs2)n1,.,.,.,.,.,/
C=C(C)CSc1nc2sc3c(c2c(=O)n1-c1ccc(OC)cc1)CCN(C)C3,.,.,.,.,.,/
O=c1c2ccccc2nc(COc2ccccc2)n1/N=C/c1ccc(O)cc1O,.,.,.,.,16.9µM,/
O=C(CN1C(=O)COc2ccc(S(=O)(=O)N3CCOCC3)cc21)N1CCN(c2ccc(F)cc2)CC1,/,/,/,/,.,.
C=CCNC(=O)c1cc([N+](=O)[O-])cc2c(=O)[nH]c(Nc3ccc(Cl)c(Cl)c3)nc12,/,/,/,/,/,.
COc1cc(-c2nc(-c3ccc(C)nc3OC)no2)cc(OC)c1OC,.,.,.,.,.,.
Cc1ccc(-c2nnc(SCC(=O)N3CCCC3)o2)cc1,?,.,?,?,23.9µM,14.1µM
C=CCNc1nc(-c2ccc([N+](=O)[O-])cc2)cs1,21µM,?,?,3.5µM,3µM,?
O=C1CCCC/C1=N\Nc1ccc(C2CCCCC2)cc1,4.61µM,.,.,?,1.69µM,/
C/C(=N\NC(=O)c1ccc(Cl)cc1)c1cccc(NC(=O)c2cccnc2)c1,.,.,.,?,3µM,?
CC(C)C(C(=O)N1CCN(C(=O)OC(C)(C)C)CC1)n1cc(-c2cn([C@@H](C)C(=O)N3CCN(C(=O)OC(C)(C)C)CC3)nn2)nn1 (some centres not stated),.,.,.,.,.,/
COc1ccc(C(=O)O/N=C(\N)c2cccc(C)c2)cc1OC,?,?,?,?,21µM,/
COc1cc(NC(=O)C(C)C)ccc1NC(=O)c1ccco1,7.9µM,.,4µM,1.1µM,19µM,11µM
COc1ccc(-c2csc(N3C(=O)CNC3=S)n2)cc1,3.26µM,.,0.562µM,0.501µM,0.849µM,1.26µM
COCCn1c(C)cc(O)c(C(c2cccc(F)c2)N2CCN(c3ccccc3)CC2)c1=O (configuration not stated),/,/,/,/,.,/
Cc1cc(NS(=O)(=O)c2ccc(NC(=O)/C=C/c3ccccc3Cl)cc2)no1,.,.,.,.,8.5µM,/
CC(C)Cn1c(=O)c2sccc2n2c(CCCC(=O)Nc3ccc(Cl)cc3)nnc12,/,/,/,/,.,/
CC(=O)Oc1cccc(N2C(=O)C3C(C2=O)C2C=CC3C23CC3)c1 (configuration not stated),.,.,.,.,.,.
Cc1ccc(-c2nc3cc(NC(=O)C(C)C)ccc3o2)cc1C,?,.,0.35µM,0.13µM,0.27µM,?
Cc1ccc(C(=O)Nc2ccc3c(c2)OCO3)cc1,0.46µM,.,0.63µM,0.56µM,1.3µM,7.9µM
SMILES,ELG1 genotoxic,p53 reactivation,NPC1 promoter act,Rab9 promoter act,FLuc modulator,SMN2 splice enh
CN(Cc1ccccc1)c1ccc2cc(S(=O)(=O)N3CCCCC3)ccc2n1,/,/,/,/,.,/
O=C(Nc1cccc(O)c1)c1ccc(C(F)(F)F)cc1,.,.,?,?,12µM,/
O=C(NCCSc1ccccn1)c1ccc(Cl)cc1,?,?,0.63µM,0.63µM,3.4µM,2.2µM
O=C(/C(=C/c1ccc(Cl)cc1)c1nc2ccccc2[nH]1)c1cccs1,?,.,.,.,?,.
O=C(COc1ccccc1)Nc1nccs1,?,?,1µM,3.55µM,10.7µM,5.01µM
Cc1ccc(NC(=O)Nc2ccccc2C(=O)NCc2ccccc2)cc1,?,.,.,.,4.8µM,.
Nc1nc(CSCCO)nc(Nc2ccccc2)n1,.,.,.,.,.,.
C=CCn1cccc(C(=O)Nc2ccc(OC)cc2OC)c1=O,.,.,.,.,?,.
Cn1c(N/N=C/c2cc3ccccc3nc2Cl)nc2ccccc21,?,.,1µM,0.45µM,0.027µM,2.2µM
COc1cccc(/C=N/NC(=O)c2ccc([N+](=O)[O-])cc2Cl)c1O,.,?,.,.,19µM,.
C=CCNC(=O)/C(C#N)=C/c1ccc2c(c1)OCCO2,.,.,.,.,12µM,.
Cc1ccccc1C(=O)NC1CCN(Cc2nnnn2CCc2ccccc2)CC1,.,.,.,.,.,.
COc1ccc(CN2C(=O)CN=C2Nc2cc(C)ccc2C)cc1,18.4µM,.,.,.,.,.
CC(=O)Nc1ccc(S(=O)(=O)N[C@@H](C)C(=O)NC2CCCc3ccccc32)cc1 (some centres not stated),.,.,/,/,/,/
COc1ccc(OC)c(Nc2ncnc3c2cnn3-c2ccc(C)cc2)c1,/,/,/,/,.,/
Oc1ccc(/C=N/N2CCOCC2)c(O)c1O,.,.,.,.,?,.
COc1ccc(CNC(=O)CS(=O)(=O)c2cccc3nsnc23)cc1,/,/,/,/,.,/
O=C(O)c1cc(NN=Nc2cccc([N+](=O)[O-])c2)cc([N+](=O)[O-])c1,.,.,.,.,?,/
Cc1ccc(C)c(NS(=O)(=O)c2cc3c4c(c2)CC(=O)N4CCC3)c1,.,.,.,.,.,/
O=C(O)CSc1ncnc2c1oc1ccccc12,.,.,.,.,.,/
COc1ccc(S(=O)(=O)c2cnc3ccc(Cl)cc3c2N2CCCCC2C)cc1 (configuration not stated),/,/,/,/,.,.
CCc1nnc(NC(=O)c2cccc(C(=O)Nc3nnc(CC)s3)n2)s1,.,.,.,.,19µM,.
Cc1ccc(NC(=O)C2CCN(c3nc(-c4ccc(C(C)C)cc4)no3)CC2)c(Cl)c1,/,/,/,/,21µM,/
C=CCCC,/,/,/,/,/,.
CCOC(=O)c1c(C)oc2nc(C)nc(Nc3cc(C)cc(C)c3)c12,/,/,/,/,.,/
SMILES,ELG1 genotoxic,p53 reactivation,NPC1 promoter act,Rab9 promoter act,FLuc modulator,SMN2 splice enh
O=C1c2ccccc2-c2onc3c(Oc4ccccc4)cc(O)c1c23,?,.,.,.,?,11µM
CC(=O)Nc1ccc(C(=O)OCCc2ccccc2)cc1,?,?,.,.,12µM,/
Cc1nc2cnc(N3CCNCC3)nc2n(CCC#N)c1=O,/,/,/,/,/,.
COc1cc(OC)cc(-c2nc(-c3cccc(C)c3)no2)c1,/,/,/,/,?,.
COc1ccc2nc(SCC(=O)/C(C#N)=C(\C)N)[nH]c2c1,?,?,1.1µM,0.63µM,8.5µM,/
CC1(C)CC(=O)c2cnc(NC3CC3)nc2C1,.,.,.,.,.,.
O=C(Nc1cccc(-n2cnnn2)c1)c1cc(Cl)nc(Cl)c1,.,.,.,.,.,/
COC(=O)c1ccc(C(NC(=O)OCc2ccccc2)/C(=C/[C@@H](C)C(=O)NCc2ccc(-c3ccccc3)cc2)c2cccnc2)cc1 (some centres not stated),/,/,/,/,/,.
